Rows were chosen to be rich in hits. Some 2.9% of all compounds tested hit in one or more screens of this group.
PAFAH1B3 FP inh – inhibitors of human PAFAH1B3; recombinant PAFAH1B3, FP-rhodamine probe, fluorescence polarization; inhibition, % at 3.39 µM; 0.28% of 340,000 active; AID 492972;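 active = inhibition above the screen-wide average of all tested compounds plus 3 SD, cut at about 25% in these data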;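 note: 0% = enzyme with DMSO only and 100% = wells lacking PAFAH1B3 protein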
Target sequence (Q15102 whole entry, looked up): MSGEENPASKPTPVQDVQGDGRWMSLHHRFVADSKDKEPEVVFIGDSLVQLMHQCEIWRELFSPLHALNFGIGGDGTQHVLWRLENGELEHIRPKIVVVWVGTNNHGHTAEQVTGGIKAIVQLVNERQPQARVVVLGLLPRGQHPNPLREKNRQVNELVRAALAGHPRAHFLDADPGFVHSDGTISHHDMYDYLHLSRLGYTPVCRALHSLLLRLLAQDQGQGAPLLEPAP
PME-1 primary – blocks human protein phosphatase methylesterase 1. Q9Y570. recombinant PME-1, FP-Rh probe fluorescence polarization. inhibition, % at 5.9 µM. 0.53% of 320,000 active;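 active = inhibition above the campaign mean of all compounds plus 3 SD, cut at about 26% in these data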;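 note: competitive labeling of PME-1 active site by serine hydrolase directed probe; 0% = PME-1 with DMSO and 100% = wells lacking PME-1 enzyme; inhibitors block probe labeling so polarization falls and inhibition rises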
pPAFAH FP inh – inhibitors of human plasma PAF acetylhydrolase (pPAFAH); Q13093; recombinant pPAFAH, FP-rhodamine probe fluorescence polarization; 1.5% of 330,000 active; inhibition, % at 3.39 µM;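 active = inhibition above the mean inhibition across the screen plus 3 SD, cut at about 25% in these data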;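 note: inhibitors block binding of the rhodamine activity-based probe so polarization drops; 0% = enzyme with DMSO and 100% = wells lacking pPAFAH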
PAFAH2 FP inh – PAFAH2 (human) inhibition; 0.99% of 340,000 active; AID 492956; recombinant PAFAH2, FP-rhodamine activity probe, fluorescence polarization; inhibition, % at 3.39 µM; Q99487;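 active = inhibition above the mean over all tested compounds plus 3 SD, cut at about 30% in these data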;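 note: inhibitors block probe labeling of enzyme so polarization drops; 0% = enzyme with DMSO and 100% = wells lacking PAFAH2 protein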
Fam108B counter – blocks mouse Fam108B hydrolase in RBBP9 counter-screen; AID 1947; recombinant Fam108B, FP-Rh probe fluorescence polarization; 0.33% of 300,000 active; inhibition, % at 9.51 µM;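 active = inhibition above the screen mean inhibition plus 3 SD, computed separately per campaign, cut at about 18% in these data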;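 note: inhibitors lower polarization as less probe binds the enzyme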
PAFAH1B2 inh – blocks human PAF acetylhydrolase 1b catalytic subunit 2; P68402; recombinant PAFAH1B2, FP-rhodamine activity probe, fluorescence polarization; inhibition, % at 3.39 µM; 1.2% of 340,000 active;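 active = inhibition above the mean of all tested compounds plus 3 SD, cut at about 24% in these data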;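 note: 0% = enzyme with DMSO and 100% = wells lacking PAFAH1B2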
Starred values were filed as active, the others as inactive; . = no result shown.

SMILES	PAFAH1B3 FP inh	PME-1 primary	pPAFAH FP inh	PAFAH2 FP inh	Fam108B counter	PAFAH1B2 inh
CN(C)S(=O)(=O)N1CCCN(S(=O)(=O)N(C)C)CC1	13	2	2	10	-3	4
COc1cccc(N2CC(C(=O)Nc3ccc(C(=O)OC(C)C)cc3)CC2=O)c1 (stereo not drawn)	9	-2	25*	3	6	-3
O=C(COC(=O)CSc1ccc(F)cc1)NCCCc1ccccc1	1	6	19	9	2	29*
Cc1ccc(Oc2ccc(S(=O)(=O)Nc3ccc(C(=O)O)cc3)cc2)cc1	0	-2	29*	-3	.	7
O=C(Nc1ccc(N2CCCC2)cc1)c1ccc2ccccc2c1	4	3	34*	-1	12	3
O=S(=O)(NCCCc1ccccc1)c1ccc(Cl)cc1	1	-10	16	8	-1	26*
CCCCc1cc(=O)oc2cc(C)c(CN3CCCC3)c(O)c12	5	-3	30*	16	1	1
Cc1ccc(Nc2nnc(-c3ccc(N4CCOCC4)c([N+](=O)[O-])c3)c3ccccc23)cc1	5	48*	7	-5	5	-2
O=C1NC(=O)/C(=C/c2ccccc2Oc2ccc(Cl)cc2)S1	0	-15	14	0	-5	28*
CNC(=S)NNC(=O)Cc1ccc(OC)c(OC)c1	2	-6	-6	0	1	6
O=C(O)c1sccc1SCc1ccc(Cl)cc1Cl	5	-2	6	4	-4	30*
Cc1c(NC(=O)C(c2ccccc2)c2ccccc2)cccc1C(=O)O	2	-8	1	2	-4	5
O=c1[nH]cnc2c1c(-c1ccccc1)cn2-c1ccccc1	9	0	20	5	-3	-1
CC(C)CC(=NNC(=O)c1ccncc1)c1cc(Cl)ccc1O	8	.	.	-9	.	29*
Cc1nn(Cc2ccc(Cl)cc2)c(C)c1NC(=O)c1ccc([N+](=O)[O-])cc1	13	-3	4	-1	-2	1
CN(C(=O)COC(=O)c1ccc(Cl)c(S(=O)(=O)NCc2ccccc2)c1)C1CCS(=O)(=O)C1 (stereo not drawn)	1	.	.	5	.	34*
CC(C)=NN/C(N)=N/C(=S)Nc1ccc(C)cc1	2	-6	1	-11	-3	0
Cc1ccc(CS(=O)(=O)CCC(=O)NCCN2CCCC2)cc1	5	2	15	4	-3	-1
CC(C)c1ccc(NS(=O)(=O)c2ccc(N3C(=O)CCC3=O)cc2)cc1	-2	1	29*	5	1	9
Cc1cccc(N2CCN(C(=O)c3cc4n(n3)C(C(F)(F)F)CC(c3ccco3)N4)CC2)c1C (stereo not drawn)	4	-3	34*	7	-3	3
Cc1ccc(O)c(NC(=S)NC(=O)/C=C/c2ccco2)c1	7	15	25*	-5	12	2
O=C(N/N=C/c1ccc(-c2ccccc2C(=O)O)o1)c1cccs1	0	-5	28*	4	5	3
CC1CCCC(NC(=O)COC(=O)CCC2CCCC2)C1C (stereo not drawn)	-4	2	28*	-6	-2	2
Cc1ccc2c(c1C)-c1c(ccc(C)c1C)C(=O)C2=O	70*	.	.	31*	.	15
CCc1ccc(NC(=O)C2CCN(S(=O)(=O)c3c(C)noc3C)CC2)cc1	0	1	12	-1	-3	0
CC(=O)N(\C=C/C=C/C=C1\Sc2ccccc2C1=O)c1ccccc1	-78	-15	30*	-93	-7	-43
CCCCCC1CC(/C(C)=N/NC(N)=O)OC1=O (stereo not drawn)	0	-5	0	9	2	0
CCOC(=O)C1=C(C)N=c2s/c(=C\c3cccc(OCC(=O)O)c3)c(=O)n2C1c1ccccc1OC (stereo not drawn)	1	1	-2	3	2	1
CCN(CC)c1ccc(/C=N/NS(=O)(=O)c2ccc(C)c([N+](=O)[O-])c2)cc1	5	2	4	6	2	4
CC(C)(C)NC(=S)N/N=C/c1cc(Br)c(O)c(Br)c1	8	7	34*	6	11	17

Screening data deposited in PubChem BioAssay by The Scripps Research Institute Molecular Screening Center.
